{
  "source": "PubChem BioAssay AID1671190",
  "about": "(National Center for Advancing Translational Sciences (NCATS), 2021)",
  "note": "Among all 580,000 compounds or so, about 6,100 (1.1%) were called active. Not shown: some 15% with an inconclusive outcome. For the sample, actives were picked, then their nearest neighbours and some compounds at random. Unmarked numbers belong to inactive results. The call rests on the fitted dose curve; in most records, active means well fitted inhibition curve with a large enough effect; inconclusive means small, poorly fitted or top-dose-only effect, or another doubt; inactive means no such curve, though single readings can be large or run the other way. On the % scale 0 is the no-effect control and ±100 the full control effect; potency means the concentration at half of the fitted maximal effect.",
  "data": [
    {"biological_target": "Polyunsaturated fatty acid lipoxygenase ALOX12 (Homo sapiens) (UniProt P18054)", "sequence (P18054 whole entry, looked up)": "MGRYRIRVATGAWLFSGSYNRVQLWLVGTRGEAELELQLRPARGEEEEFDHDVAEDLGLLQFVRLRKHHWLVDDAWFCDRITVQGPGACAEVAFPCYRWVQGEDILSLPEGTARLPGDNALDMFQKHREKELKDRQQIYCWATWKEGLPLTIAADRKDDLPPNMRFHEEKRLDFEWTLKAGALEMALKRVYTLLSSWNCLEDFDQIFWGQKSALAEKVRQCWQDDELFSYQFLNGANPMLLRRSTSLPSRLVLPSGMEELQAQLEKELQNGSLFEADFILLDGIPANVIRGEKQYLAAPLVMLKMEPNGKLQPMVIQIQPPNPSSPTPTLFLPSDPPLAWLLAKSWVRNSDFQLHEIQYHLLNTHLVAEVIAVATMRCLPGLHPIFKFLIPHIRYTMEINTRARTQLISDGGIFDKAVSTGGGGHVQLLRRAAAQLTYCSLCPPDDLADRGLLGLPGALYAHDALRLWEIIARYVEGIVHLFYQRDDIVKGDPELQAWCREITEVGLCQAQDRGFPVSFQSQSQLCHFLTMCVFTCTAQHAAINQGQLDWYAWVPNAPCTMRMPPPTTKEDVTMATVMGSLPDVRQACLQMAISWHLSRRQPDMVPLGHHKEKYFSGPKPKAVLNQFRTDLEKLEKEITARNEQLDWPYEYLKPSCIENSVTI", "experiment": "Primary qHTS assay for inhibitors of human arachidonate 12S-lipoxygenase (ALOX12): Round 2", "settings": "purified 12hLO, xylenol orange hydroperoxide absorbance; series mostly up to 108 µM; activity change, negative = inhibition: at the top concentration", "description": "Assay Provider: Theodore R. Holman Ph.D. University of California, Santa Cruz, California Human lipoxygenase 12hLO is a member of the closely related lipoxygenase family of enzymes which catalyze the site-specific oxidation of arachidonic acid to various hormone precursor molecules and as such is a candidate for drug development in a variety of disease areas, such as cancer and inflammation. Inhibition of 12hLO activity was screened by utilizing arachidonic acid as a substrate. The extent of hydroperoxide product formation was measured by a secondary chromogenic reaction in which xylenol orange (XO, Sigma-Aldrich, cat. number 39,818-7) reacts with the ferric ions produced from the reaction between the hydroperoxide and ferrous ions. The Fe (III)-XO complex is characterized with red-shifted absorbance at 560 nm. A purified preparation of human 12hLO was supplied by Dr. Holman laboratory, University of California, Santa Cruz.\nPROTOCOL TABLE SEQUENCE No. (e.g., 1, 2, 3, etc.); […] (e.g., Cells, Incubation, Reagent, etc.); VALUE; DESCRIPTION 1; Enzyme; 3 uL; 150 nM 12hLO enzyme solution dispensed in 1536-well Greiner black, clear bottom plates. 2; Compound; 23 nL; compounds and controls were added. 3; Incubate; 15 min; room temperature. 4; Substrate; 1 uL; 40 uM arachidonic acid (final concentration). 5; Incubate; 30 min; room temperature. 6; Reagent; 4 uL; Fe-XO solution was added to each well. 7; Incubation; 30 min; room temperature 8; Detector; absorbance; Read 1 at 405 nm absorbance using ViewLux (Perkin-Elmer) CCD imager. 9; Detector; absorbance; Read 2 at 573 nm absorbance using ViewLux (Perkin-Elmer) CCD imager. NOTES (numbers refer to sequence above) 1; 150 nM 12hLO (final concentration) in buffer solution (25 mM Hepes, 0.01% Triton X-100, pH 7.0) was dispensed in columns 1, 2, 5-48. Column 1 is neutral (100% activity). Buffer only was dispensed in columns 3 and 4 as no enzyme negative controls. The plates were covered with metal lids with gas-exchange holes. 2; Compounds were pin transferred via a Kalypsys Pin Tool (Wako USA) in column 5-48. Control compound was transferred in column 2, titration of nordihydroguaiaretic acid (NDGA, Sigma-Aldrich, N5023) with top concentration of 20 mM in DMSO then 1:3 dilution in duplicate. Dilution factor of 23 nL into 4 uL final assay volume. 3; Covered assay plates were incubated for 15 min at room temperature. 4; Substrate was added to start the reaction; 40 uM arachidonic acid (Sigma-Aldrich, St. Louis, MO) was dispensed throughout the plate. 6; Chromogenic detection reagent solution (divalent iron/xylenol orange, Fe-XO) was added to each well: 200 uM xylenol orange, 300 uM ferrous ammonium sulfate prepared freshly in 50 mM sulfuric acid. 8, 9; Two absorbance readouts were obtained at 405 nm and at 573 nm using a ViewLux high-throughput CCD plate imager (Perkin-Elmer). The 573 to 405 (Read 2 / Read 1) absorbance ratio was used to compute reaction progress.", "values": [
      {"smiles": "CSCC[C@@H](NC(=O)C(c1ccccc1)c1ccccc1)C(=O)O", "activity change, negative = inhibition": "-10.3%"},
      {"smiles": "O=c1cc(-c2cccnc2)nc2n(Cc3cccc(F)c3)c3ccccc3n12", "activity change, negative = inhibition": "55.1%"},
      {"smiles": "CCN(CC)S(=O)(=O)c1ccc(-c2csc(-c3ccc(OC)c(OC)c3)n2)cc1", "activity change, negative = inhibition": "-13.9%"},
      {"smiles": "Cc1nc(SC(C)C(=O)Nc2cccc(C#N)c2)n(CC(C)C)c1C", "note": "(configuration not stated)", "activity change, negative = inhibition": "1.37%"},
      {"smiles": "Cc1[nH]c2ccccc2c1C(=O)C(C)Sc1ccc2c(c1)OCCCO2", "note": "(configuration not stated)", "Potency": "14.1 µM (active)"},
      {"smiles": "CC1CCCC(NC(=O)c2c(F)cccc2F)C1C", "note": "(configuration not stated)", "activity change, negative = inhibition": "5.84%"},
      {"smiles": "C=CCNc1nc(Nc2ccc(Cl)cc2)nc(OC)n1", "Potency": "39.8 µM (active)"},
      {"smiles": "CCN(C1CCCCC1)S(=O)(=O)c1ccc(C(=O)Nc2ccc(Cl)c3ncsc23)cc1", "activity change, negative = inhibition": "-5.15%"},
      {"smiles": "Cc1ccc(C(C)NC(=O)CCc2nc(C(C)C)no2)o1", "note": "(configuration not stated)", "activity change, negative = inhibition": "8.08%"},
      {"smiles": "COC(=O)c1ccc2nc(C3CCCCC3)c(Cc3cccc(F)c3)n2c1", "activity change, negative = inhibition": "-27.2%"},
      {"smiles": "Cc1ccc(Cl)c(OC(C)C(=O)NN)c1", "note": "(configuration not stated)", "activity change, negative = inhibition": "10.7%"},
      {"smiles": "Cc1c(C(=O)N2CCOC(C)C2)cnn1-c1ccc(F)cc1", "note": "(configuration not stated)", "activity change, negative = inhibition": "12.1%"},
      {"smiles": "Cc1nnc(SCc2cc(=O)[nH]c(N3CCN(Cc4ccccc4)CC3)n2)s1", "activity change, negative = inhibition": "-24.6%"},
      {"smiles": "N#Cc1cccnc1-c1cccc(C(=O)O)c1", "Potency": "56.2 µM (active)"},
      {"smiles": "Cc1cccc(N2CCN(C(=O)c3ccccc3NC(=O)C3CCCCC3C(=O)O)CC2)c1", "note": "(configuration not stated)", "activity change, negative = inhibition": "-15%"},
      {"smiles": "CCCCN1C(SCC(=O)N2CCCC2)=NS(=O)(=O)c2ccccc21", "activity change, negative = inhibition": "4.21%"},
      {"smiles": "CCN1C(=O)[C@H]2[C@@H](c3ccccc3)N[C@]3(CCCN(Cc4ccc(C)cc4)C3=O)[C@H]2C1=O", "Potency": "4.47 µM (active)"},
      {"smiles": "COc1ccc(CN2CCC3(Cc4ccccc4CNC3=O)C2)cc1OC", "note": "(configuration not stated)", "activity change, negative = inhibition": "8.59% [at 6.33 µM]"},
      {"smiles": "COc1cc(C(=S)NCc2ccccc2)cc(Br)c1O", "Potency": "39.8 µM (active)"},
      {"smiles": "CSc1nc(-c2cccs2)cc(C(F)(F)F)n1", "activity change, negative = inhibition": "-24.3%"},
      {"smiles": "CC(C)CCN1CC2(CCCN(C(=O)c3ccn(C)c(=O)c3)C2)CCC1=O", "note": "(configuration not stated)", "activity change, negative = inhibition": "-3.41%"},
      {"smiles": "O=C(Nc1ccc(Br)c2cccnc12)c1ccc(Cn2cc([N+](=O)[O-])cn2)o1", "Potency": "15.8 µM (active)"},
      {"smiles": "C[C@@H](NC(=O)COc1ccccc1)c1c(-c2ccc(F)cc2)noc1C(=O)O", "activity change, negative = inhibition": "10.6% [at 176 µM]"},
      {"smiles": "N#Cc1ccccc1Sc1ccccc1C(=O)NC1CCCCC1", "activity change, negative = inhibition": "-23.6%"},
      {"smiles": "Cc1nc(-c2cccnc2)sc1CCNS(=O)(=O)c1cccs1", "activity change, negative = inhibition": "-2.94%"},
      {"smiles": "CC(=O)N1CCc2nc(C3CC3)nc(-c3ccc(Cl)cc3)c2C1", "activity change, negative = inhibition": "7.6% [at 176 µM]"},
      {"smiles": "CCN(CC)c1ccc(NC(=O)CSc2ncnc3ccccc23)cc1", "activity change, negative = inhibition": "-15.3%"}
    ]}
  ]
}
